Screening results from PubChem.
Compounds with a hit are over-represented: about 3.5% of the library has one in this group of screens.
TEAD-YAP block = TEAD-YAP interaction inhibition; HEK-TIYL cells, TEAD-Gal4/YAP UAS-luciferase luminescence; inhibition, % at 9.12 µM; 640,000 compounds, 1.4% hits; in the data active = inhibition above about 32%
GPR151 activ = activates the human receptor GPR151; PathHunter beta-arrestin GPR151 cells, luminescence; activation, % at 11.2 µM; 650,000 compounds, 1% hits; AID 1508602; in the data active = activation above about 4.9%
FBW7 activator = human FBW7 E3 ligase activation, primary screen. AlphaScreen FBW7–phospho-cyclin E peptide binding, activator screen. AID 1259310. 650,000 compounds, 0.13% hits. normalized activity (activation), % at 26.1 µM. Q969H0; in the data active = normalized activity above about 1.9%;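 also: purified mutant Fbw7 with reduced substrate affinity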
Target sequence (Q969H0 whole entry, looked up): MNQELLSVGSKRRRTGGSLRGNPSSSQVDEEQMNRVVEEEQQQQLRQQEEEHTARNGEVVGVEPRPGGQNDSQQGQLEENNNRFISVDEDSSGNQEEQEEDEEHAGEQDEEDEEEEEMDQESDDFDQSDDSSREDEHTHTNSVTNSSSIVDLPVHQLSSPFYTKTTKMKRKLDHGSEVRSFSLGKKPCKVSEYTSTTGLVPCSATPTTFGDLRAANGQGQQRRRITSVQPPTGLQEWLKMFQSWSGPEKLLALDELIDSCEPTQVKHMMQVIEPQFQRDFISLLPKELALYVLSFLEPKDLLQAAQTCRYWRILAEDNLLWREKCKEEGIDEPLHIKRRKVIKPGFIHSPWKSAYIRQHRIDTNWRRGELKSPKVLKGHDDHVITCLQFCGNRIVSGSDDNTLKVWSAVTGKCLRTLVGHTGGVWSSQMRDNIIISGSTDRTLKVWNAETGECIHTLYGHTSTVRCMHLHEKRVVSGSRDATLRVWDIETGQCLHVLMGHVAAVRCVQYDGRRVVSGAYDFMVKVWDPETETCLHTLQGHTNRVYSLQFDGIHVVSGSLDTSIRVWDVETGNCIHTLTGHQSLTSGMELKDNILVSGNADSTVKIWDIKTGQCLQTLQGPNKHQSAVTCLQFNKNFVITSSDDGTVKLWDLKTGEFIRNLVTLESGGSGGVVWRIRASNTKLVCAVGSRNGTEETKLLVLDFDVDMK
MITF inh = blocks human microphthalmia-associated transcription factor | O75030 | AlphaScreen MITF homodimerization, bead proximity signal | inhibition, % at 2.6 µM | 650,000 compounds, 0.91% hits | AID 1259374; in the data active = inhibition above about 50%
MITF inh conf = confirmation of human MITF inhibitors | shares compounds with MITF inh | AlphaScreen MITF homodimerization, biotin/His-MITF beads | inhibition, % at 2.6 µM | 4,700 compounds, 16% hits;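 active = inhibition above a cutoff derived from the DMSO control wells, cut at about 28% in these data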;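 also: inhibitors lower the bead chemiluminescence by keeping MITF from dimerizing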
AlphaScreen DR = AlphaScreen optical interference, dose response counter-screen; shares compounds with MITF inh; AlphaScreen optical interference counterscreen, cell-free; IC50, µM; 480 compounds, 6% hits; AID 1259373; call rule not given here
AS interf ctr = counter-screen: compounds optically interfering with AlphaScreen; LysRS AlphaScreen counterscreen, signal interference, triplicate; shares compounds with MITF inh; 4,700 compounds, 7.6% hits; inhibition, % at 2.6 µM;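 active = inhibition above a cutoff derived from the DMSO control wells, cut at about 30% in these data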
Hits are given with their value; n = inactive; x = not tested or not shown.

SMILES	TEAD-YAP block	GPR151 activ	FBW7 activator	MITF inh	MITF inh conf	AS interf ctr	others
Cc1ccc(NCc2ccc(O)c3ncccc23)cc1	n	n	n	53	105	100
O=C1CC(C(=O)Nc2ccc(C(=O)Nc3cccc([N+](=O)[O-])c3)cc2)C2(CCCCC2)O1 (stereo unspecified)	n	n	n	n	x	x
CCOC(=O)c1ccc(N2C(=O)C(Cl)=C(Nc3ccccc3C(=O)O)C2=O)cc1	n	n	n	56	n	n
CS(=O)(=O)c1ccc2nc(NC(=O)COc3ccc(Cl)cc3Cl)sc2c1	n	n	n	74	n	n
N#Cc1ccc(CSC2=Nc3ccccc3C3CC=NN23)cc1 (stereo unspecified)	n	n	n	n	x	x
CCCCN1/C(=C/c2ccc3ccccc3[n+]2CC)Sc2cc(NC(C)=O)ccc21	n	n	n	n	x	x
COc1ccc(-c2nc(-c3ccncc3)no2)cc1	n	n	n	n	x	x
N=C1SCC(=O)N1c1ncc(Cc2cccc(C(F)(F)F)c2)s1	n	n	n	n	x	x
CC1=C/C(=N\N=C2\NC(=O)C(CC(=O)Nc3ccc(C(=O)O)cc3)S2)CC(C)(C)C1 (stereo unspecified)	n	n	n	67.9	72.1	n	AlphaScreen DR=n
COc1cc([N+](=O)[O-])cc(/C=N/NC(=O)C2COc3ccccc3O2)c1O (stereo unspecified)	n	n	n	n	x	x
O=C1CCCN1CCn1cnc2c(Nc3ccc(N4CCOCC4)cc3)nc(Nc3ccc(N4CCOCC4)cc3)nc21	n	n	n	n	x	x
CCN1C(=O)N(CC)C2C1NC(=O)N2CC (stereo unspecified)	n	n	n	n	x	x
CN(Cc1ccccc1)Cc1ccccn1	n	n	n	54	n	n
Oc1c(C(Nc2nccs2)c2ccco2)ccc2cccnc12 (stereo unspecified)	n	n	n	n	x	x
O=[N+]([O-])c1cccc(S(=O)(=O)Nc2nc3ccccc3n3nnnc23)c1	n	n	n	n	x	x
CCOc1ccc2nc(N=C(NC(=O)CC)NC(=O)CC)nc(C)c2c1	n	n	n	110	n	n
CCOC(=O)CCCCC(=O)c1[nH]c(=O)n(C)c1C	n	n	n	106	95	80
COc1ccc2nc(-c3ccco3)c(-c3ccco3)nc2c1	n	n	n	51.5	66.3	n	AlphaScreen DR=n
CCOc1ccc2nc(N3CCC(C(=O)N4CCC(C(N)=O)CC4)CC3)sc2c1	n	n	n	n	x	x
O=C1CCCN1CCCNc1nc(Nc2ncccn2)nc2c1ncn2-c1ccccc1	n	n	n	n	x	x
Cc1cc(NC(=O)c2ccccc2)n(-c2nc3ccccc3[nH]2)n1	n	n	n	n	x	x
CCN1CCN(C(=O)c2sc3ncn(CC(=O)N4CC(C)CC(C)C4)c(=O)c3c2C)CC1 (stereo unspecified)	n	n	n	n	x	x
COc1ccc(CN(C)CCN(C)C)cc1C	n	n	n	58.4	n	n
CC(=O)N1CCC(=NNc2nc3ccccc3[nH]2)CC1	n	n	n	82	30	50
O=C(c1ccc(F)cc1)N1CCN(Cc2ccccc2C(F)(F)F)CC1	n	n	n	65	n	n
SMILES	TEAD-YAP block	GPR151 activ	FBW7 activator	MITF inh	MITF inh conf	AS interf ctr	others
COCCCNCCOCCOc1c(C)cc(C)cc1Cl	n	n	n	52	n	n
CC(=O)Nc1cc(NC(=O)CSc2nnc(C)c(=O)[nH]2)ccc1C	n	n	n	n	x	x
O=C(O)CCN(CCC(=O)O)c1nnc(-c2ccccc2)s1	n	n	n	n	x	x
CCOc1ccc(S(=O)(=O)Nc2ccc3oc(C)c(C(=O)OC(C)C)c3c2)cc1	n	n	n	n	x	x
COc1cccc(CN2CCC(=O)N(Cc3ccc(F)cc3)CC2)c1	n	n	n	n	x	x
COc1ccccc1NC(=O)C1=C(C)NC(SCC(=O)Nc2cccc(C)c2C)=C(C#N)C1c1ccco1 (stereo unspecified)	32.2	n	n	56.1	n	n
O=C(c1ccco1)N1CC[C@H]2[C@H](CCCN2C(=O)c2ccccc2)C1	n	n	n	n	x	x
OCCNCCOc1cccc2ccccc12	n	n	n	50.8	n	n
Cc1[nH]nc2c1C(c1ccc(OC(=O)c3ccc(Cl)cc3)cc1)C(C#N)=C(N)O2 (stereo unspecified)	n	n	n	n	x	x
COc1ccc(OCCOc2ccc(C)cc2[N+](=O)[O-])cc1	n	n	n	n	x	x
COc1ccc(OC)c(CN2CCN(C(=O)c3cccnc3)CC2)c1	n	n	n	59	n	n
O=C(CCC1CCCC1)Nc1c2c(nn1-c1ccc(F)cc1)CS(=O)(=O)C2	n	n	n	n	x	x
CN(C)C(CNCC(O)COc1ccccc1)c1cccs1 (stereo unspecified)	n	n	n	70.6	n	n
O=C(Nc1cc(Oc2ccccc2)cc([N+](=O)[O-])c1)c1cc2n(n1)C(C(F)(F)F)CC(c1cccs1)N2 (stereo unspecified)	n	n	n	n	x	x
CCOC(=O)C(NC(=O)NNS(=O)(=O)c1ccc(C)cc1)(c1ccc(F)cc1)C(F)(F)F (stereo unspecified)	n	n	n	n	x	x
O=C(CN1CC(=O)Nc2ccccc21)NCCc1ccc(Cl)cc1	n	n	n	n	x	x
COc1ccccc1C(=O)N1CCN(C(=O)c2ccco2)CC1	n	n	n	n	x	x
O=[N+]([O-])c1ccc(CSCCc2ccccn2)cc1	n	n	n	70	n	n
C=CCNC1CCN(c2ccc(NC(=O)c3ccc(OC)cc3)cc2)CC1	n	n	n	60	n	n
COC(=O)c1sc2ccccc2c1NC(=O)c1ccc(S(=O)(=O)N2CCCc3ccccc32)cc1	n	n	n	n	x	x
Cc1cccc(NC(c2ccccc2F)c2ccc3cccnc3c2O)n1 (stereo unspecified)	n	n	n	n	x	x
C/C(=N\Nc1ccc(C(F)(F)F)cn1)c1ccccn1	86.6	n	n	57.9	n	35.3
COc1ccc(C(=O)COC(=O)c2ccccc2[N+](=O)[O-])cc1	n	n	n	n	x	x
O=C1NC(c2ccncc2)Nc2ccccc21 (stereo unspecified)	n	n	n	n	x	x
COc1cccc(CN2CCN(C(=O)c3ccccc3)CC2)c1	n	n	n	60	n	n
SMILES	TEAD-YAP block	GPR151 activ	FBW7 activator	MITF inh	MITF inh conf	AS interf ctr	others
CN(CCc1ccccn1)C(=O)c1cccc(F)c1	n	n	n	105.1	n	n
CCN(CC)C(=O)C1CCCN(Cc2cccc(OC)c2)C1 (stereo unspecified)	n	n	n	56	n	n
COc1ccc(S(=O)(=O)N2CCN(c3ccccc3OC)CC2)cc1Cl	n	n	n	n	x	x
COc1cc(-c2ccnc(N)n2)ccc1NC(=O)[C@H]1COc2ccccc2O1	n	n	2.5	66	52	n	AlphaScreen DR=n
COc1ccc(/C=N/NC(=O)c2cc(-c3cccn3C)n[nH]2)cc1OC	n	n	2.1	78	n	n
COc1cccc(OC)c1C(=O)n1nc(C)cc1C	n	n	n	n	x	x
O=C(NC1CCN(Cc2ccccc2)CC1)c1ccc2nc(-c3cccs3)sc2c1	n	n	n	52.2	59.5	n	AlphaScreen DR=n
N#CC1=c2/c(=C/c3ccco3)c(N)c(C#N)n2C(=O)C(c2ccco2)S1 (stereo unspecified)	n	n	n	68	47	n	AlphaScreen DR=n
